HEK293 cAMP ctrl: qHTS Assay for Agonists of the Thyroid Stimulating Hormone Receptor: Activators of Intracellular cAMP Concentrations in Parental HEK 293; parental HEK293 CNG cAMP sensor, membrane potential fluorescence; Potency, µM (top dose mostly 57.1 µM), usual class: activators; AID 938, 2007; hit rate 2.5% among 73,000; note: nearly all actives have a fitted effect of over 55% in size
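Counterscreen for endogenous-receptor signalling: CNG-channel HEK 293 cells report cAMP rise by membrane depolarization. After 60 min dye equilibration with 100 uM RO 20-1724, compounds incubated 30 min before bottom-read fluorescence at 590 nm.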
p53ts 39C kill: qHTS Screen for Compounds that Selectively Target Cancer Cells with p53 Mutations: Cytotoxicity of p53ts Cells at the Nonpermissive Temperature. H1299-p53A138V viability at 39C, ATP luminescence, 24 h. AID 902, 2007. hit rate 1.5% among 130,000. Potency, µM (top dose mostly 46.1 µM), hits mostly cytotoxic; note: nearly all actives have a fitted effect of over 55% in size
Imprint erasure: qHTS Assay for Compounds that Induce Erasure of Genomic Imprints; mouse ES Peg3-LacZ reporter, beta-gal luminescence, 40 h; hit rate 0.02% among 110,000; Potency, µM (series often up to 60.7 µM), usual class: activators; AID 1948, 2009
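Gelatin-coated wells received 300 freshly trypsinized female ES cells with a Peg3LacZ-Neo reporter on the maternal allele, then incubated 40 hours at 37C. BetaGlo was added for 5 minutes at room temperature before a single luminescence read.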
IkB sig inh: IkB Signaling; ABC-DLBCL IkBa-CBG/CBR dual luciferase ratio, 4 h; response scale: scaled: untreated 0%, proteasome inhibitor 100%; Potency, µM (doses to about 57.1 µM); hit rate 0.04% among 110,000; AID 445, 2006; active = well fitted curve in the direction sought with a large enough effect in the signal ratio, not every such curve was filed as active; inconclusive = small, poorly fitted or top-dose-only effect, or a change in a side signal; the % refers to the signal ratio;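 note: the direction sought is a rising ratio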
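Curves were fitted separately to fusion (green), unfused (red) and ratio luminescence, then classed by r2, magnitude and activity. Cells: OCI-Ly3, 4 h compound plus doxycycline at 37C; 10 uM MG-132 defined full response.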
p53ts 32C tox: qHTS Screen for Compounds that Selectively Target Cancer Cells with p53 Mutations: Cytotoxicity of p53ts Cells at the Permissive Temperature. H1299-p53A138V at 32C, ATP luminescence viability, 24 h. Potency, µM (series often up to 46.1 µM), actives largely listed as cytotoxic. hit rate 0.93% among 130,000. AID 924, 2007; note: nearly all actives have a fitted effect of over 55% in size
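ATP-content luminescence (ATPlite) read-out after 24 h compound exposure at 32C in H1299-p53A138V cells (600/well). Tested up to 46 uM. Normalized to DMSO (0%) and 100 uM tamoxifen (100% killing); Hill-fit AC50.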
TSHR ag: qHTS Assay for Agonists of the Thyroid Stimulating Hormone Receptor | Thyrotropin receptor (Homo sapiens), P16473 | HEK293-CNG-TSHR cells (CNG channel as cAMP sensor), membrane potential dye, cAMP | Potency, µM (doses to about 57.1 µM), actives largely listed as activators | hit rate 0.48% among 73,000; active = well fitted activation curve with a large enough effect in the main read-out, with a control signal flat, not every such curve was filed as active; inconclusive = small, poorly fitted or top-dose-only effect, or a change in a side signal; inactive = no such curve, though single readings can be large or run the other way; reference of the percent scale not stated here;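 note: the control signal comes from parental cells without the receptor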
Target sequence (P16473 whole entry, looked up): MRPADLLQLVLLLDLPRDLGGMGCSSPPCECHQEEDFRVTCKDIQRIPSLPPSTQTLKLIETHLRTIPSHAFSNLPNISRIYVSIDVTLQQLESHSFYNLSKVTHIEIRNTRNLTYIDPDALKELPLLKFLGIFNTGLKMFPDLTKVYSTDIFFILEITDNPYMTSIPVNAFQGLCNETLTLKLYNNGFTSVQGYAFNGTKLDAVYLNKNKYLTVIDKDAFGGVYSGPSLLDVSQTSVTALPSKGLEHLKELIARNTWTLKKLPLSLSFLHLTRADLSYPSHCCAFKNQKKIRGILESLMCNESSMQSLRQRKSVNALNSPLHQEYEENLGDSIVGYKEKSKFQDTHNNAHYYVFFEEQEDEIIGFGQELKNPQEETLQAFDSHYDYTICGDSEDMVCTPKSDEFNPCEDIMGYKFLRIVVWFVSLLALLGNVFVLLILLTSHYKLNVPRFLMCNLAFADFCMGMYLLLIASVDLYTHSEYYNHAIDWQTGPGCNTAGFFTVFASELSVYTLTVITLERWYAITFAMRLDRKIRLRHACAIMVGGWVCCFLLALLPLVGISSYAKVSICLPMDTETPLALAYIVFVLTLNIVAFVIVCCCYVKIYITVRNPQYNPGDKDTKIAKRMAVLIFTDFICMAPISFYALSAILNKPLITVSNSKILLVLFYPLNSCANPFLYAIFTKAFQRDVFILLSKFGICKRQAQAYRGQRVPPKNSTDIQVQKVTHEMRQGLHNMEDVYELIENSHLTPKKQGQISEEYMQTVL
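HEK 293 cells stably expressing TSHR and a cAMP-gated CNG channel; parental CNG-only cells as counterscreen. Cells preloaded 60 min with membrane potential dye plus 100 uM RO 20-1724, then compound 30 min; fluorescence read at 590 nm.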
Numbers stand for hits; n = inactive; u = inconclusive; x = no result shown; ! = not confirmed by another sample; [ ] = remark or other dose. Most compounds without a hit are left out; they make up all but 3.1% or so of the library. Unless noted, calls come from the whole dose curve; as a rule, active = well fitted curve in the direction sought with a large enough effect; inconclusive = small, poorly fitted or top-dose-only effect, or another doubt; inactive = no such curve, though single readings can be large; an effect the other way counts as inactive or inconclusive.

SMILES	HEK293 cAMP ctrl	p53ts 39C kill	Imprint erasure	IkB sig inh	p53ts 32C tox	TSHR ag
CC(C)(C)c1ccc(OCC(=O)NCC2(N3CCOCC3)CCCCC2)cc1	x	16µM	n[10.9 µM]	u	u	x
CCc1c2c(nc3cccc(OC)c13)OC(CC)C2 (stereo not drawn)	16µM	n	n	x	n	u
Cc1ccc(-c2noc(C3CCCN(C(=O)c4c(F)cccc4F)C3)n2)cc1 (stereo not drawn)	7.94µM	n	n	u	n	u
O=C(O)c1cccc(COc2ccc(CO)cc2Cl)c1	n	4µM	n	u	5µM	n
CCc1ccccc1NC(=O)Cn1c(=O)n(CCc2ccccc2)c(=O)c2sc3ccccc3c21	x	10µM	n[10.9 µM]	n	n	x
CCCC(=O)Nc1ccc(NC(=O)c2ccccc2OC)cn1	n	n	n	n	n	n
COc1ccc(-c2cc(C)nc3c(-c4ccc(OC)c(OC)c4)c(C)nn23)cc1	x	n	n[10.9 µM]	u	n	x
CC(C)CCn1c(N)c(S(=O)(=O)c2cccs2)c2nc3ccccc3nc21	n	n	n	u	n	13µM
CCOc1ccc(NC(=O)c2ccccc2OC)cc1	n	4µM	n	n	13µM	n
Cc1ccc(-n2c(SCC(=O)Nc3cc(C)on3)nc3c(c2=O)SC(C)C3)cc1 (stereo not drawn)	n	u	n	n	10µM	n
CCNc1nc(CC)nc2c1oc1ccccc12	n	n	n	n	n	n
CCCCC(CC)CNC(=O)c1ccc2c(=O)n(Cc3ccc(OC)cc3)c(=O)[nH]c2c1 (stereo not drawn)	x	n	n[10.9 µM]	n	n	x
CCOc1ccc(NC(=O)CSc2nc3ccccc3c(=O)n2CCC(=O)NC2CCCCC2)cc1	x	n	n[10.9 µM]	n	n	x
CN(C)C(=O)c1c(NC(=O)c2ccco2)sc2c1CCCCC2	x	n	x	x	n	x
CN(C)CCCN1c2ccccc2CCc2ccc(Cl)cc21	u	20µM!	n	u	n	u
CCCCOc1ccc(C(=O)NCCS(=O)(=O)N2CCN(c3ccccc3OC)CC2)cc1	x	n	n[10.9 µM]	u	n	x
Cc1ccc(-c2nnn(CC(=O)N(Cc3ccco3)C(C(=O)NC(C)(C)C)c3cccs3)n2)o1 (stereo not drawn)	20µM	n	n	u	n	u
Cc1ccc(C2C3=C(CC(C)(C)CC3=O)NC3=C2C(=O)CC(C)(C)C3)o1	n	n	n	n	n	13µM
Cc1cc(=O)[nH]c2nnc(SCC(=O)Nc3cc(C(F)(F)F)ccc3Cl)n12	x	n	n[10.9 µM]	n	n	x
Cc1ccc(N2CCN(C(=O)c3cnn(-c4ccc(C)c(C)c4)c3C3CCNCC3)CC2)c(C)c1	x	20µM	n[10.9 µM]	n	n	x
COc1ccccc1OCCCn1c(C2CC(=O)N(c3ccccc3Cl)C2)nc2ccccc21 (stereo not drawn)	x	n	n[10.9 µM]	u	n	x
c1cncc(C2Nc3ccccc3-c3nc4ccccc4n32)c1 (stereo not drawn)	n	n	n	n	n	n
Cc1ccc(-c2nnn(CC(=O)N(Cc3cccs3)C(C(=O)NC(C)(C)C)c3ccc(C)o3)n2)o1 (stereo not drawn)	25µM	n	n	n	n	u
CC(=O)N(CCP(=O)(c1ccccc1)c1ccccc1)Cc1ccco1	31.6µM	n	n	n	n	u
COc1cccc2sc(N3CCN(c4nc5ccccc5s4)CC3)nc12	u	n	n	n	n	u
SMILES	HEK293 cAMP ctrl	p53ts 39C kill	Imprint erasure	IkB sig inh	p53ts 32C tox	TSHR ag
O=C1c2oc3ccc(Br)cc3c(=O)c2C(c2cccnc2)N1Cc1ccco1 (stereo not drawn)	n	n	n	n	n	x
Cc1ccccc1-c1nc2cc(N)ccc2o1	n	u	n	n	u	x
CCOc1ccc2nc(N3CCCC(C(=O)NCCCN4CCOCC4)C3)sc2c1 (stereo not drawn)	u	n	n	n	10µM	u
O=C(CN1C(=O)c2ccccc2C1=O)N1CCN(c2ccccn2)CC1	n	n	n	n	n	n
Cc1cc2cc(CN(Cc3ccc4c(c3)OCO4)C(=O)c3cnccn3)c3nnnn3c2cc1C	32µM	n	n	u	n	u
CCN1c2ccccc2-c2nc3ccccc3n2C1c1ccccn1 (stereo not drawn)	16µM	n	n	n	n	u
CCCCC(=O)N(c1ccc(OCC)cc1)C1C=CS(=O)(=O)C1 (stereo not drawn)	n	n	n	n	n	n[11.4 µM]
Cc1cc(C)cc(N2CC(c3nc(-c4cccc(Cl)c4)no3)CC2=O)c1 (stereo not drawn)	x	n	n[10.9 µM]	u	n	x
COC(=O)c1ccccc1NC(=O)CSc1nnc(COc2cccc(OC)c2)n1C	13µM	n	x	n	n	u
Cc1c(Cl)cccc1-c1ccc(/C=C(\C#N)c2nc3ccccc3[nH]2)o1	x	13µM	n[10.9 µM]	n	u	x
COc1ccccc1NC(=O)CSc1oc(-c2ccc(F)cc2)nc1S(=O)(=O)c1ccc(Br)cc1	x	n	n[10.9 µM]	u	n	x
Cc1[nH]c2ccccc2c1C(c1ccccc1)c1ccc(Cl)s1 (stereo not drawn)	x	13µM	n[10.9 µM]	u	u	x
Nc1nc(Nc2cccc(F)c2)nc2ccccc12	n	13µM	n	n	u	u
O=C(Nc1ccc2c(c1)OCCO2)c1ccc2nccnc2c1	n	3.98µM	n	u	u	n
CCCCOC(=O)c1ccc(OC(=O)c2sc3ncn(Cc4cccc(F)c4)c(=O)c3c2C)cc1	x	n	n[10.9 µM]	n	n	x
CCOC(=O)c1c(NC(=O)c2ccc(S(=O)(=O)N(CC(C)C)CC(C)C)cc2)sc2c1CCN(CC)C2	x	n	n[10.9 µM]	u	n	x
COc1ccc(C(=O)NC(c2ccccc2Cl)c2cc(Cl)c3cccnc3c2O)cc1 (stereo not drawn)	x	2.5µM	n[10.9 µM]	u	n	x
CC1CCCC(NC(=O)COC(=O)Cc2cn3ccsc3n2)C1C (stereo not drawn)	31.6µM	n	u	n	n	u
COc1cc(C(=O)OCc2cc(=O)n3nc(C4CCCCC4)sc3n2)cc(OC)c1OC	x	n	n[10.9 µM]	n	n	x
CC(C)N(Cc1nc(-c2ccc(Cl)cc2)no1)C(=O)c1ccc(C(C)(C)C)cc1	x	n	n[10.9 µM]	u	n	x
C=CCn1c(SCC(=O)Nc2ccccc2OC)nnc1-c1ccco1	n	n	n	n	n	n
CCN1c2ccccc2-c2nc3ccccc3n2C1c1ccncc1 (stereo not drawn)	20µM	n	n	u	n	u

Screening data from PubChem.
